# High-throughput results (PubChem BioAssay)
# The full list was thinned out, with hits kept by preference.
# nsP2pro primary: inhibitors of chikungunya virus nsP2 protease | FRET peptide cleavage, nsP2pro, fluorescence 1 h | Potency, µM (top dose mostly 24.9 µM), hits mostly inhibitors | 31,000 tested, 1.1% active; further: nearly all actives have a fitted effect of over 60% in size
#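 FRET cleavage of 2.5 uM peptide 2 by 150 nM CHIKV protease domain at pH 8.0 (Tris, Tween 20). Compounds at 7 concentrations (up to 25 uM) preincubated 15 min. Fluorescence read after 1 h at room temperature.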
# nsP2 cell sec: secondary cell-based test for CHIKV nsP2 protease inhibitors; shares compounds with nsP2pro primary; cell-based CHIKV nsP2 protease reporter assay; Potency, µM (doses to about 51.1 µM), actives largely listed as inhibitors; 450 tested, 10% active; AID 1964100; further: nearly all actives have a fitted effect of over 70% in size
# NSP2 full ctr: inhibits full-length CHIKV NSP2 enzyme | shares compounds with nsP2pro primary | Full-length CHIKV NSP2 protease enzymatic counterscreen | Potency, µM (titrated, usually from 50.7 µM), hits mostly inhibitors | 410 tested, 39% active; further: nearly all actives have a fitted effect of over 65% in size
# Furin counter: human furin inhibition, counterscreen for nsP2pro inhibitors. AID 1964102. 410 tested, 6% active. Potency, µM (doses to about 50.6 µM), actives largely listed as inhibitors. Recombinant human furin enzymatic counterscreen, fluorogenic substrate. shares compounds with nsP2pro primary
# nsP2 NS23 pep: blocks CHIKV nsP2 protease cleavage of endogenous NS2/3 peptide | shares compounds with nsP2pro primary | Potency, µM (series often up to 51 µM), actives largely listed as inhibitors | Purified CHIKV nsP2 protease, endogenous NS2/3 peptide cleavage | 410 tested, 34% active; further: nearly all actives have a fitted effect of over 55% in size
# Papain counter: papain protease inhibition, counterscreen for nsP2pro inhibitors; shares compounds with nsP2pro primary; purified papain protease activity, enzymatic inhibition; Potency, µM (series often up to 51 µM), hits mostly inhibitors; 410 tested, 5% active; AID 1964104
# Target sequence (P00784 whole entry, looked up): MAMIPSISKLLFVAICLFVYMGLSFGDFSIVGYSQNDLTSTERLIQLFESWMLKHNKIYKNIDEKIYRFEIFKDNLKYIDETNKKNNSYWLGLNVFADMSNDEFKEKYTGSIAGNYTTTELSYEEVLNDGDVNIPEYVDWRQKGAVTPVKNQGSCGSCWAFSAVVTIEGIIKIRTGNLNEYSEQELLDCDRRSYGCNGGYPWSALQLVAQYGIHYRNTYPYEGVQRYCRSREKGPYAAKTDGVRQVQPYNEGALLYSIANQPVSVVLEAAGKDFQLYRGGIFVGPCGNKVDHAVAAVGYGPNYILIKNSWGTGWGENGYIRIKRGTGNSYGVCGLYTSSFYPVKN
# nsP2pro confirm: confirmation of CHIKV nsP2 protease inhibitors | CHIKV nsP2 protease enzymatic activity, qHTS | Potency, µM (titrated, usually from 25.5 µM), hits mostly inhibitors | 410 tested, 43% active | shares compounds with nsP2pro primary; further: nearly all actives have a fitted effect of over 75% in size
# HCV NS3 4A cs: selectivity counter-screen for CHIKV nsP2 protease inhibitors: HCV NS3/4A | shares compounds with nsP2pro primary | HCV NS3/4A protease biochemical counterscreen | Potency, µM (titrated, usually from 50.9 µM), hits mostly inhibitors | 410 tested, 20% active | AID 1964106; further: nearly all actives have a fitted effect of over 55% in size
# Hits are given with their value; . = inactive; ? = inconclusive; ! = not active in a repeat; [ ] = dose if it differs, or a comment. The call rests on the fitted dose curve.
SMILES,nsP2pro primary,others
COCC(=O)N1CCC(Oc2ccccc2C(=O)N(C)Cc2ncccc2C)CC1,.,
Cc1[nH]cnc1C[C@H]1CCc2c(C)c3ccccc3n2C1=O,?,nsP2 cell sec=.;NSP2 full ctr=.;Furin counter=.;nsP2 NS23 pep=.;Papain counter=.;nsP2pro confirm=.;HCV NS3 4A cs=.
O=c1cc(-c2ccccn2)oc2c(-c3cccc(CO)c3)nccc12,.,
CCN1C(=O)Cc2cc(C(=O)NCc3c(C)cc(C)cc3C)ccc21,.,
Cc1cc(-c2noc(CNC(=O)c3cc(-c4ccco4)[nH]n3)n2)no1,5µM,nsP2 cell sec=?;NSP2 full ctr=.;Furin counter=.;nsP2 NS23 pep=.;Papain counter=.;nsP2pro confirm=.;HCV NS3 4A cs=10µM
Cc1cccc(-n2cnc3cc(C(=O)N4CCCC(c5ccccc5)C4)ccc32)c1 (stereo not given),.,
C[C@@H](NC(=O)c1cc(C(=O)N[C@@H](Cc2ccccc2)[C@H](O)CNC2CC2)cc(N(C)S(C)(=O)=O)c1)c1ccccc1,.,
CCS(=O)(=O)N1CCN(c2ccc(Nc3ncc(C(N)=O)c(NC4CC4)n3)cc2)CC1,.,
O=c1c(O[C@@H]2OC([C@H](O)CO)[C@H](O)[C@H]2O)c(-c2ccc(O)c(O)c2)oc2cc(O)cc(O)c12 (stereo not given in full),.,
Cc1cccc(N2CCN(C(c3ccccc3)c3nnc(-c4ccccc4F)o3)CC2)c1C (stereo not given),.,
O=C(Nc1cncnc1)c1cccs1,.,
Cc1ccc(-c2cc(C(=O)Nc3cccc4ccccc34)c3ccccc3n2)cc1C,.,
O=C(O)C1CN(C(=O)c2ccco2)CCN(C2CCOCC2)C1 (stereo not given),.,
O=C(NCc1ccc(S(=O)(=O)c2cccc(C(F)(F)F)c2)cc1)c1cnc2[nH]ncc2c1,.,
O=P(O)(NCCCl)NCCCl,.,
CC1=C(O)C(=O)C=C2C1=CC=C1[C@@]2(C)CC[C@@]2(C)[C@@H]3C[C@](C)(C(=O)O)CC[C@]3(C)CC[C@]12C,4.42µM!,nsP2 cell sec=?;NSP2 full ctr=16.3µM;Furin counter=?;nsP2 NS23 pep=4.61µM;Papain counter=?;nsP2pro confirm=1.79µM;HCV NS3 4A cs=20.6µM
Cc1ccc(CNS(=O)(=O)c2ccc3[nH]c4c(c3c2)CCCC4)cc1,.,
Cc1ccc(-c2nc3cccc(C)n3c2Nc2ccc3c(c2)OCO3)o1,.,nsP2 cell sec=.;NSP2 full ctr=.;Furin counter=.;nsP2 NS23 pep=.;Papain counter=.;nsP2pro confirm=.;HCV NS3 4A cs=.
COc1ccc([N+](=O)[O-])c(S(=O)(=O)c2ccccc2)n1,2.2µM,nsP2 cell sec=1.8µM;NSP2 full ctr=13µM;Furin counter=?;nsP2 NS23 pep=3.3µM;Papain counter=.;nsP2pro confirm=5.7µM;HCV NS3 4A cs=?
COc1ccc(-c2cc([C@H]3CN4CC[C@H]3C[C@@H]4COC(=O)Nc3ccccc3)n(C)n2)cc1,.,
CCN1CCN(C(=O)C2Cn3cccc3C(=O)N2C)CC1 (stereo not given),.,
O=C(CCn1ccn2nc3c(c2c1=O)CCCC3)Nc1ccc(F)cc1F,.,
COC(=O)[C@H](O)[C@H]1C(C)(C)[C@H](OC(=O)C(C)C)[C@@]2(O)C(=O)[C@]1(C)C1CC[C@]3(C)C(CC(=O)O[C@H]3c3ccoc3)[C@]13O[C@@H]32 (stereo not given in full),?,nsP2 cell sec=.;NSP2 full ctr=?;Furin counter=.;nsP2 NS23 pep=.;Papain counter=.;nsP2pro confirm=?;HCV NS3 4A cs=.
CC(=O)OC1(C)CC(O)C2(O)C=COC(OC3OC(CO)C(O)C(O)C3O)C12 (stereo not given),.,
Cc1cc(C)nc(NC(=S)N2CCN(c3nccs3)CC2)c1,.,
SMILES,nsP2pro primary,others
CCOc1ccc(NC(=O)c2cnc(N3CCCCC3)c3ccccc23)cc1,.,
COc1cc(Nc2nc(-c3ccncc3)nc3ccccc23)ccc1Cl,.,
CCOC(=O)c1ccc(O)c2ncc(N3CCC(C(=N)N)CC3)cc12,.,
Cc1nc(CN=C2NC3=C(C(=O)CCC3)C(c3[nH]ncc3Cl)N2)cs1 (stereo not given),.,
COc1ccccc1NC(=O)C1=C(C)Nc2ncnn2C1c1ccccc1C(=O)O (stereo not given),.,
Cc1cccc(CS(=O)(=O)c2ncc(Cl)c(C(=O)NCc3ccccc3)n2)c1,3.55µM,nsP2 cell sec=2.59µM;NSP2 full ctr=9.19µM;Furin counter=.;nsP2 NS23 pep=6.51µM;Papain counter=.;nsP2pro confirm=4.49µM;HCV NS3 4A cs=?
CC[C@@]1(O)C[C@H](O[C@H]2C[C@H](N(C)C)[C@H](O[C@H]3C[C@H](O)[C@H](O[C@H]4CCC(=O)[C@H](C)O4)[C@H](C)O3)[C@H](C)O2)c2c(cc3c(c2O)C(=O)c2c(O)cccc2C3=O)[C@@H]1C(=O)OC,?,nsP2 cell sec=.;NSP2 full ctr=?;Furin counter=.;nsP2 NS23 pep=?;Papain counter=.;nsP2pro confirm=?;HCV NS3 4A cs=.
CS(=O)(=O)c1ncc(Cl)c(C(=O)N(Cc2ccc(Cl)cc2)Cc2ccco2)n1,4.8µM,nsP2 cell sec=2.6µM;NSP2 full ctr=?;Furin counter=.;nsP2 NS23 pep=4.1µM;Papain counter=.;nsP2pro confirm=2.2µM;HCV NS3 4A cs=.
COc1ccc(-n2ncc3c2CCCC3NC(=O)c2ccc3ncccc3c2)cc1 (stereo not given),?,nsP2 cell sec=21µM;NSP2 full ctr=?;Furin counter=.;nsP2 NS23 pep=.;Papain counter=.;nsP2pro confirm=.;HCV NS3 4A cs=?
COc1ccc(COC(=O)C2=C(C)NC(=O)CC2c2cccc(Cl)c2Cl)cc1 (stereo not given),.,
C/C=C/C=C/C=C/C(=O)O[C@@H]1C=C2COC(=O)[C@]2(O)[C@@]2(C)CCCC(C)(C)[C@H]12,.,
CCN1CCC(N(Cc2ccc3c(c2)OCO3)C(=O)Nc2ccccc2OC)CC1,.,
COc1ccc(CNC(=O)C2CCN(Cc3ccccc3-c3ccccc3F)CC2)cc1,.,
Cc1ccc(C(=O)N2CCC(Cc3noc(C4CCOCC4)n3)C2)s1 (stereo not given),.,
COc1ccccc1NC(=O)C1=C(C)Nc2nc(SCc3ccccc3Cl)nn2C1c1ccncc1 (stereo not given),.,
Cc1ccc(S(=O)(=O)Nc2cnccc2C(=O)Nc2nc(-c3ccccc3)cs2)cc1,.,
COC(=O)c1ccc(O)c2ncc(-c3ccc(C(=O)N4CCNCC4)cc3)cc12,.,
COc1ccc(NC(=O)/C=C\C(=O)N(c2ccc(C(C)C)cc2)C(C(=O)NCc2ccco2)c2ccc(F)cc2)cc1 (stereo not given),.,
CCOC(=O)C(Cc1cccc(N2CCN([S+](=O)([O-])c3ccccc3Cl)CC2)c1)OC (stereo not given),.,
Cc1cccc(-c2noc([C@@H]3Cc4nc[nH]c4CN3C(=O)NC3CCCCC3)n2)c1,0.631µM,nsP2 cell sec=.;NSP2 full ctr=5.3µM;Furin counter=.;nsP2 NS23 pep=7.49µM;Papain counter=.;nsP2pro confirm=2.06µM;HCV NS3 4A cs=.
O=C([C@H]1O[C@H](CCN2CCC(CO)CC2)CC[C@@H]1O)N1CCN(c2ccccc2)CC1,.,
C[C@@H]1O[C@@H](O[C@H]2[C@H](O)[C@@H](O)[C@H](OC(=O)[C@]34CCC(C)(C)C[C@H]3C3=CCC5[C@@]6(C)CC[C@H](O[C@@H]7O[C@H](C(=O)O)[C@@H](O)[C@H](O)[C@H]7O)C(C)(C)C6CC[C@@]5(C)[C@]3(C)CC4)O[C@@H]2CO)[C@H](O)[C@H](O)[C@H]1O (stereo not given in full),.[5.1 µM],
CCOC(=O)C1CCN(c2ccc(NCc3ccc(-c4ccc(C#N)cc4)o3)cc2)CC1,4.47µM,nsP2 cell sec=20.6µM;NSP2 full ctr=?;Furin counter=.;nsP2 NS23 pep=?;Papain counter=.;nsP2pro confirm=.;HCV NS3 4A cs=3.66µM
FC(F)(F)c1ccccc1-c1nc(NCc2ccc(-c3ccncc3)cc2)c2ccccc2n1,.,
O=C(Cc1ccccc1)Nc1nnc(NC2CCN(c3nnc(NC(=O)Cc4ccccc4)s3)CC2)s1,.,
O=C(/C=C/c1ccc(O)cc1)OC[C@@]1(O)C=C[C@@H]2C(C(=O)O)=CO[C@@H](O[C@@H]3O[C@H](CO)[C@@H](O)[C@H](O)[C@H]3O)[C@@H]21,.,
NNCCc1ccc(NC(=O)CCCc2ccccc2)cc1,.,
CC(C)(C)c1cccc(-n2cnc3cc(C(=O)N4CCCCC4)ccc32)c1,.,
COc1cc(/C=C\C(=O)N2CCN(CC(=O)N3CCCC3)CC2)cc(OC)c1OC,.,
CCOCCCNC(=O)C(c1ccc(OC)cc1)N(Cc1cccs1)C(=O)CNC(C)=O (stereo not given),.,
